Ten compounds from PubChem BioAssay AID881 (National Center for Advancing Translational Sciences (NCATS), 2007) can be followed below.

Out of some 110,000 compounds screened, about 610 (0.55%) were called active. Roughly 3% stayed inconclusive and do not appear here. Calls follow the shape of the dose curve; as a rule, active = well fitted inhibition curve with a large enough effect; inconclusive = small, poorly fitted or top-dose-only effect; inactive = no such curve, though single readings can be large or run the other way. The entries come from a sample that favours actives as a whole. Where a call stands in place of a potency, no number is given.
Potency is read from the fitted curve at half-maximal effect.

Polyunsaturated fatty acid lipoxygenase ALOX15B (Homo sapiens), sequence (O15296 whole entry, looked up): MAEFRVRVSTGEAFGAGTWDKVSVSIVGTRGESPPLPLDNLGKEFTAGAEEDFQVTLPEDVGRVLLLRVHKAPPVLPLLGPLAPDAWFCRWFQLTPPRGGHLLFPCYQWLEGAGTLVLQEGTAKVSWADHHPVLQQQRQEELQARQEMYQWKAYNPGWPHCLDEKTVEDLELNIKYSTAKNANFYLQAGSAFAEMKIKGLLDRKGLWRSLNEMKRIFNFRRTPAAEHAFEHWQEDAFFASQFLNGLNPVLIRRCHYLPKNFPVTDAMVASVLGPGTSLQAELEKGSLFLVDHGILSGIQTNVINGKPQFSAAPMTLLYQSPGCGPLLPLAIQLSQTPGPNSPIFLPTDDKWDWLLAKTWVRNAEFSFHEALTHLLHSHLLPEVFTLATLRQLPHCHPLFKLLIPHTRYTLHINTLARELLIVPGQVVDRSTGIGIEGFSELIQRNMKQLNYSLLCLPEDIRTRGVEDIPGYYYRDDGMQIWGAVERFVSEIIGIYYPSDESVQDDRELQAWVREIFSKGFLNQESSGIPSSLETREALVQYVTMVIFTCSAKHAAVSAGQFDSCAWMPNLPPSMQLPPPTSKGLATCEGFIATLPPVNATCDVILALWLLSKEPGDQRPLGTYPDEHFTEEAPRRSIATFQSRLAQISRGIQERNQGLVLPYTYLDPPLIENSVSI

The test deals with Polyunsaturated fatty acid lipoxygenase ALOX15B (Homo sapiens) (UniProt O15296). As to the kind of experiment: qHTS Assay for Inhibitors of 15-hLO-2 (15-human lipoxygenase 2). Also: nearly all actives have a fitted effect of over 60% in size. The conditions noted are these: purified 15hLO-2, xylenol orange hydroperoxide absorbance; series mostly up to 0.0915 µM. The source says:
Assay Overview: NIH Molecular Libraries Screening Centers Network [MLSCN] NIH Chemical Genomics Center [NCGC] MLSCN Grant: MH081283-01A1 PI Name: Holman, T.R., University of California, Santa Cruz Human lipoxygenase 15hLO-2 is a member of the closely related lipoxygenase family of enzymes which catalyze the site-specific oxidation of arachidonic acid to various hormone precursor molecules and as such is a candidate for drug development in a variety of disease areas, such as cancer and inflammation. Inhibition of 15hLO-2 activity was screened by utilizing arachidonic acid as a substrate. The extent of hydroperoxide product formation was measured by a secondary chromogenic reaction in which xylenol orange (XO, Sigma-Aldrich, cat. number 39,818-7) reacts with the ferric ions produced from the reaction between the hydroperoxide and ferrous ions. The Fe(III)-XO complex is characterized with red-shifted absorbance at 560 nm. A purified preparation of human 15hLO-2 was supplied by Professor Ted Holman, University of California, Santa Cruz.
Assay Protocol: Buffer: 25 mM Hepes pH 7.5, 0.01% Triton X-100. Reagents/Controls: Buffer in columns 3 and 4 as negative control (no enzyme). Substrate solution: 45 uM arachidonic acid (Sigma-Aldrich, St. Louis, MO) final concentration dispensed throughout the plate. Enzyme: 50 nM 15hLO-2 final concentration in columns 1, 2, 5-48. Column 1 is neutral (100% activity). Column 2 contained pin-transferred titration of NDGA (nordihidroguaiaretic acid, Sigma-Aldrich, N 5023, top concentration 10 mM in DMSO, then 1:2 dilution in duplicate). (Dilution factor: 23 nL into 4 uL.) Chromogenic detection reagent (divalent iron/xylenol orange, Fe-XO): 200 uM xylenol orange plus 300 uM ferrous ammonium sulfate prepared freshly in 50 mM sulfuric acid. Assay Steps: Three uL of enzyme were dispensed to 1536-well Greiner black clear bottom plates. Compounds and controls (23 nL) were transferred via Kalypsys PinTool. The plates were incubated for 15 min at room temperature, and then 1 uL of substrate solution was added to start the reaction. After room temperature incubation for 90 minutes, 4 uL of Fe-XO solution was added to each well followed by a short spin (1000 rpm, 15 sec) and the plates were then incubated for 30 min. The absorbance at 405 and 573 nm were measured using ViewLux (Perkin-Elmer) High-throughput CCD imager and absorbance protocol settings. The 573-to-405 absorbance ratio was used to compute reaction progress.
(qHTS replaces the single test concentration by a dilution series.)
Take `Clc1ccc(C(c2ccc(Cl)cc2)n2cc[n+](C[C@@H](OCc3ccc(Cl)cc3Cl)c3ccc(Cl)cc3Cl)c2)cc1`: the Potency was 25.1 µM (active).
Turning to `CN(C)[C@@H]1C(=O)C(C(N)=O)=C(O)[C@@]2(O)C(=O)C3=C(O)c4c(O)cccc4[C@@](C)(O)C3CC12` (stereo not given in full), the Potency entry was “inactive”.
Turning to `CC(C)(O)c1[se]c2ccccc2c1I`, the Potency result was “inactive”.
Consider `CC(C)CC(C)Nc1ccc(Nc2ccccc2)cc1` (stereo not given), for which the Potency is 1.58 µM (active).
`N#CC(C#N)=Cc1cc(O)c(O)c([N+](=O)[O-])c1`: the Potency entry was “inactive”.
Turning to `CC(C)(O/N=C(\C(=O)N[C@@H]1C(=O)N2C(C(=O)[O-])=C(C[n+]3ccccc3)CS[C@@H]12)c1csc(N)n1)C(=O)O`, the Potency entry was “inactive”.
As for `CCCCCCCCc1[se]c2ccccc2c1Br`, the Potency result is “inactive”.
With `CC(=O)NC(=O)NC(C)Cc1ccccc1` (stereo not given), the Potency result was “inactive”.
For `COC(=O)c1ccc2[se]c(CC3CCCCC3)c(I)c2c1`, the Potency entry was “inactive”.
Regarding `COc1ccccc1-c1[se]c2ccccc2c1I`, the Potency result was “inactive”.
